Measured values: PubChem BioAssay (Tox21)
Results filed as inconclusive are left out. Calls of active or inactive are those of the source. Unless noted, calls follow the shape of the dose curve; as a rule, active = well fitted curve in the direction sought with a large enough effect in the repeat runs; inconclusive = weak or mixed curves; inactive = no such curve, though single readings can be large; an effect the other way counts as inactive or inconclusive.

How the values were obtained:
[1] = molecular target: Nuclear receptor subfamily 1 group I member 3 (Homo sapiens) (UniProt Q14994); assay: qHTS assay to identify small molecule agonists of the constitutive androstane receptor (CAR) signaling pathway (AID 1224839);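 also: HepG2 cells stably carrying human CAR and a CYP2B6 luciferase reporter; nearly all actives have a fitted effect of over 15% in size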
How it was run: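 HepG2 cells stably co-transfected with hCAR and a CYP2B6-2.2kb luciferase reporter; compounds at 15 concentrations with 0.75 uM PK11195 present. After 24 hr at 37 C, luciferase read by ONE-Glo luminescence.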

[2] = qHTS assay to identify small molecule antagonists of the estrogen related receptor signaling pathway with the pleiotropic PPARgamma coactivator (PGC) from Tox21 10K library - cell viability counter screen (AID 1224840; active = well fitted cell-killing curve with a large enough effect in the repeat runs, not every such curve was filed as active; also: nearly all actives have a fitted effect of over 40% in size)
How it was run: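 PGC/ERR cells were seeded at 2,000 cells/well and left 6 hours at 37 C/5% CO2 before pin-tool addition of compounds in DMSO. After 17.5 hours at 37 C, CellTiter-Fluor was added and fluorescence read 30 minutes later.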

[3] = molecular target: Thyrotropin receptor (Homo sapiens) (UniProt P16473); assay: qHTS assay to identify small molecule agonists of the thyroid stimulating hormone receptor (TSHR) signaling pathway (AID 1224843; calls by dose curve; also: nearly all actives have a fitted effect of over 45% in size)
How it was run: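 Cell line HEK293 with TSHR; density 800/well. Exposure 30 min RT. Readout HTRF cAMP (cAMP-d2/anti-cAMP-cryptate), 1 h RT before reading.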

[4] = qHTS assay to identify small molecule agonists of the hypoxia (HIF-1) signaling pathway - cell viability counter screen (AID 1224844; calls by dose curve; also: nearly all actives have a fitted effect of over 50% in size)
How it was run: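 HRE-bla ME-180 cells in medium with 0.5% dialyzed FBS were preincubated 5 hrs at 37C, exposed to compounds for 17 hrs, then viability was read as CellTiter-Glo luminescence after 30 min at room temperature, in the reporter wells.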

[5] = qHTS assay to identify small molecule agonists of H2AX (AID 1224845; active = well fitted activation curve with a large enough effect in the signal ratio in the repeat runs, not every such curve was filed as active; the % refers to the signal ratio)
How it was run: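 Wild-type CHO-K1 cells plated overnight, then exposed 3 hr at 37C to compounds at 15 concentrations (0.76% DMSO). Lysed, then HTRF anti-pH2AX(S139)-cryptate/anti-H2AX-d2 detection after 24 hr at room temperature; emissions 665 and 620 nm.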

[6] = qHTS assay to identify small molecule agonists of the hypoxia (HIF-1) signaling pathway (AID 1224846; active = well fitted activation curve with a large enough effect in the signal ratio in the repeat runs, not every such curve was filed as active; the % refers to the signal ratio)
How it was run: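 HRE-bla ME-180 cells (beta-lactamase reporter under hypoxia response element) were plated at 2,000 cells/well in medium with 0.5% dialyzed FBS, rested 5 hrs, then given compounds in DMSO for 17 hrs at 37C, 5% CO2. Reporter induction was read with CCF4-AM FRET substrate.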

[7] = qHTS RealTime-Glo MT Cell Viability Assay in HepG2 cells - 24 hour (AID 1224867); also: nearly all actives have a fitted effect of over 50% in size
How it was run: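 HepG2 cells (600/well) were dispensed with RealTime-Glo reagents, incubated 5 h at 37 °C, then treated with compounds in DMSO for up to 40 h. Nonlytic NanoLuc luminescence reflecting viable cells was read at each stated time point.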

[8] = qHTS RealTime-Glo MT Cell Viability Assay in HEK293 cells - 32 hour (AID 1224868); also: top concentration of the series differs between compounds; nearly all actives have a fitted effect of over 50% in size
How it was run: (§1)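 HEK293 cells seeded with NanoLuc/prosubstrate reagent, rested 5 h at 37 C, then dosed and kept at 37 C up to 40 h. Nonlytic real-time luminescence from viable cells read at 0, 8, 16, 24, 32 and 40 h.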

[9] = A CellTox Green Cytotoxicity Assay to monitor cytotoxicity in HEK293 cells - 0 hour (AID 1224869); also: nearly all actives have a fitted effect of over 50% in size
How it was run: (§2)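 HEK293 cells premixed with CellTox Green dye were seeded at 600 cells/well and left 5 h at 37 C/5% CO2 before pin transfer of 23 nL compound in DMSO. Fluorescence from dye bound to dead-cell DNA was read during 40 h treatment.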

[10] = qHTS RealTime-Glo MT Cell Viability Assay in HepG2 cells - 40 hour (AID 1224870); also: nearly all actives have a fitted effect of over 50% in size
How it was run: (§3)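 HepG2 cells mixed with RealTime-Glo MT reagents (NanoLuc plus cell-permeant prosubstrate) were seeded at 600 cells/well, incubated 5 h at 37 C/5% CO2, then pinned with compounds in DMSO; nonlytic luminescence tracked viability during 40 h treatment.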

[11] = A CellTox Green Cytotoxicity Assay to monitor cytotoxicity in HEK293 cells - 40 hour (AID 1224871); also: nearly all actives have a fitted effect of over 45% in size
How it was run: as §2

[12] = qHTS RealTime-Glo MT Cell Viability Assay in HEK293 cells - 16 hour (AID 1224872)
How it was run: as §1

[13] = qHTS RealTime-Glo MT Cell Viability Assay in HepG2 cells - 8 hour (AID 1224873); also: nearly all actives have a fitted effect of over 55% in size
How it was run: as §3

[14] = qHTS RealTime-Glo MT Cell Viability Assay in HEK293 cells - 40 hour (AID 1224874); conditions: RealTime-Glo luminescence; max response: hits give low values; also: nearly all actives have a fitted effect of over 50% in size
How it was run: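 HEK293 cells mixed with RealTime-Glo reagents (NanoLuc plus cell-permeant prosubstrate) at 600 cells/well, preincubated 5 h at 37 C/5% CO2, then given 23 nL compound in DMSO. Nonlytic luminescence from viable cells was read at 0, 8, 16, 24, 32 and 40 h.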

[15] = A CellTox Green Cytotoxicity Assay to monitor cytotoxicity in HEK293 cells - 24 hour (AID 1224875); also: nearly all actives have a fitted effect of over 45% in size
How it was run: as §2

[16] = qHTS assay to identify small molecule agonists of H2AX - cell viability counter screen (AID 1224847; calls by dose curve; also: top concentration of the series differs between compounds; nearly all actives have a fitted effect of over 30% in size)
How it was run: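 CHO-K1 cells plated overnight at 37C, then exposed 3 h at 37C to compounds at 15 concentrations (0.76% DMSO final). Viability by CellTiter-Glo luminescence after 30 min at room temperature.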

[17] = qHTS assay to identify small molecule antagonists of the estrogen related receptor (ERR) signaling pathway from Tox21 library (AID 1224848); also: nearly all actives have a fitted effect of over 50% in size
How it was run: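 Screening used an ERR reporter line supplied by NTP, exposed for 18 h at 37 C to library compounds delivered in DMSO. Signal was luciferase luminescence developed with ONE-Glo at room temperature for 30 min.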

[18] = qHTS assay to identify small molecule agonists of the estrogen related receptor (ERR) signaling pathway from Tox21 library (AID 1224849; calls by dose curve; also: nearly all actives have a fitted effect of over 15% in size); conditions: ERR reporter cell line, ONE-Glo luciferase, 18 h; at 92.4 µM (top of the series) unless noted
How it was run: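 ERR reporter cell line (NTP) seeded, rested 6 h at 37 C/5% CO2, then pinned with Tox21 compounds in DMSO. After 18 h at 37 C, ONE-Glo luciferase luminescence was read following 30 min at room temperature.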
% is scaled to controls: 0 for no effect and ±100 for the full control effect.

Sequence of Nuclear receptor subfamily 1 group I member 3 (Homo sapiens) (Q14994 whole entry, looked up): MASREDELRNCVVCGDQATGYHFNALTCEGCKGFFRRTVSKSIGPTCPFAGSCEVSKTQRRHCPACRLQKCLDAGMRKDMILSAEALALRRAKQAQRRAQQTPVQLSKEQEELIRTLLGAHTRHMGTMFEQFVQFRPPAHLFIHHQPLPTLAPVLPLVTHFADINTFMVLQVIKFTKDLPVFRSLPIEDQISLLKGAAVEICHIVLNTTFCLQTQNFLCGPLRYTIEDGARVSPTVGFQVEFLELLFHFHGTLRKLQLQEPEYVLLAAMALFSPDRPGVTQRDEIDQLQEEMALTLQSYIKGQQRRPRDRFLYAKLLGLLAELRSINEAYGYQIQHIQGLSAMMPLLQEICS
Sequence of Thyrotropin receptor (Homo sapiens) (P16473 whole entry, looked up): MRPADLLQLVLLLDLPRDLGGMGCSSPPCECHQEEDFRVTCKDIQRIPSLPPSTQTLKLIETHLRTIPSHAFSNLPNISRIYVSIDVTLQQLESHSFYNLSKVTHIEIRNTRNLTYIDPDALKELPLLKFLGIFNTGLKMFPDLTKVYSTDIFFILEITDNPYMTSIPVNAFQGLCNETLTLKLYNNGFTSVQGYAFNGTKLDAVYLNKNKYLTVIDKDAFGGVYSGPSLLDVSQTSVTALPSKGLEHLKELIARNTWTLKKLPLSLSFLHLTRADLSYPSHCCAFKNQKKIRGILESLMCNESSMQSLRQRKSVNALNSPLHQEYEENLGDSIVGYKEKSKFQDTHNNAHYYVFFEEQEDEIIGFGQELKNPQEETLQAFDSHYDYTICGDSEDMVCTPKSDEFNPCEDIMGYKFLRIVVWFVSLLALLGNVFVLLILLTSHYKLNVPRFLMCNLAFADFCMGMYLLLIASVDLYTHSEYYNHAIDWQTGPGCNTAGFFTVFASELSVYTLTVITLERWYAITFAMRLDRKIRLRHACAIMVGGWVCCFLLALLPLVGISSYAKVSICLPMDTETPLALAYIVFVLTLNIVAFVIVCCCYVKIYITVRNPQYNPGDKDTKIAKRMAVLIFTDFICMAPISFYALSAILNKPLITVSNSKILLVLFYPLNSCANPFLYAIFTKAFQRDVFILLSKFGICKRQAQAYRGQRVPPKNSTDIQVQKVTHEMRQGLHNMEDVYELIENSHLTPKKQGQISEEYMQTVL

Cc1ccc(C)c([N+](=O)[O-])c1
inactive: Potency [1] | outcome [2] | outcome [3] | outcome [4] | outcome [5] | outcome [6] | outcome [7] | Potency [8] | Potency [9] | outcome [10] | Potency [11] | Potency [12] | outcome [13] | max response [14] 12.1%

CCCCCCCCCOC(=O)c1ccccc1C(=O)OCCCCCCCCC
inactive: Potency [1] | outcome [2] | outcome [3] | outcome [4] | outcome [5] | outcome [6] | outcome [7] | Potency [8] | Potency [9] | outcome [10] | Potency [11] | Potency [12] | outcome [13] | max response [14] 2.9%

CCO[Si](CC)(OCC)OCC
inactive: Potency [1] | outcome [2] | outcome [3] | outcome [4] | outcome [5] | outcome [6] | outcome [7] | Potency [8] | Potency [9] | outcome [10] | Potency [11] | outcome [13] | max response [14] -9.96%

CCC(C)OC(C)CC (stereo not drawn)
inactive: Potency [1] | outcome [2] | outcome [3] | outcome [4] | outcome [5] | outcome [6] | outcome [7] | Potency [9] | outcome [10] | Potency [11] | outcome [13] | max response [14] -6.97% | Potency [15]

C=CCCCCCCCCC(=O)OCCCC
inactive: Potency [1] | outcome [2] | outcome [3] | outcome [4] | outcome [5] | outcome [6] | outcome [7] | Potency [9] | outcome [10] | Potency [11] | Potency [12] | outcome [13] | max response [14] 7.61% | Potency [15]

COc1ccc(CCO)cc1
inactive: Potency [1] | outcome [2] | outcome [3] | outcome [4] | outcome [5] | outcome [6] | outcome [7] | Potency [8] | Potency [9] | outcome [10] | Potency [11] | max response [14] 21.3% | Potency [15]

O=C=NCC1CCCC(CN=C=O)C1 (stereo not drawn)
inactive: Potency [1] | outcome [2] | outcome [3] | outcome [4] | outcome [5] | outcome [6] | outcome [7] | Potency [8] | Potency [9] | outcome [10] | Potency [11] | Potency [12] | outcome [13] | max response [14] 1.36% | Potency [15]

CCCSSCCC
inactive: Potency [1] | outcome [2] | outcome [3] | outcome [4] | outcome [5] | outcome [6] | outcome [7] | Potency [8] | Potency [9] | outcome [10] | Potency [11] | outcome [13] | max response [14] 2.19% | Potency [15]

CN(C)CCN(C)CCO
inactive: Potency [1] | outcome [2] | outcome [3] | outcome [4] | outcome [5] | outcome [6] | outcome [7] | Potency [9] | outcome [10] | Potency [11] | max response [14] 5.64%

CCc1occc(=O)c1O
inactive: Potency [1] | outcome [2] | outcome [3] | outcome [4] | outcome [5] | outcome [6] | outcome [7] | Potency [8] | Potency [9] | Potency [11] | outcome [13] | max response [14] 3.56% | Potency [15]

O=C(Cl)c1ccccc1[N+](=O)[O-]
inactive: Potency [1] | outcome [2] | outcome [3] | outcome [4] | outcome [5] | outcome [6] | outcome [7] | Potency [9] | outcome [10] | Potency [11] | Potency [12] | outcome [13] | max response [14] 9.73%

Cc1c(C(=O)c2c[nH]n(C)c2=O)ccc(S(C)(=O)=O)c1C1=NOCC1
inactive: Potency [1] | outcome [2] | outcome [4] | outcome [5] | outcome [6] | outcome [16] | outcome [7] | Potency [8] | Potency [9] | outcome [10] | Potency [11] | Potency [12] | outcome [13] | max response [14] 2.86% | Potency [15]

Fc1ccccc1
inactive: Potency [1] | outcome [2] | outcome [3] | outcome [4] | outcome [6] | Potency [17] | activity change, positive = activation [18] 8.1% | outcome [7] | Potency [8] | Potency [9] | Potency [11] | outcome [13] | max response [14] 13.3% | Potency [15]

Cn1c(=O)c2c(ncn2CCO)n(C)c1=O
inactive: Potency [1] | outcome [2] | outcome [3] | outcome [4] | outcome [5] | outcome [16] | outcome [7] | Potency [8] | Potency [9] | outcome [10] | Potency [11] | Potency [12] | outcome [13] | max response [14] 3.56%

COc1cc2c(cc1OC)CN(C(=O)[C@H](C)N[C@@H](CCc1ccccc1)C(=O)O)[C@H](C(=O)O)C2
inactive: Potency [1] | outcome [2] | outcome [3] | outcome [4] | outcome [6] | outcome [16] | outcome [7] | Potency [8] | Potency [9] | outcome [10] | Potency [11] | outcome [13] | max response [14] 2.78% | Potency [15]

C=CC(=O)CCCCC
inactive: Potency [1] | outcome [2] | outcome [4] | outcome [5] | outcome [6] | outcome [16] | outcome [7] | Potency [8] | Potency [9] | outcome [10] | Potency [11] | Potency [12] | outcome [13] | max response [14] -1.98% | Potency [15]

CO[C@@]1(NC(=O)Cc2cccs2)C(=O)N2C(C(=O)O)=C(COC(N)=O)CS[C@@H]21
inactive: Potency [1] | outcome [2] | outcome [3] | outcome [4] | outcome [5] | outcome [16] | outcome [7] | Potency [8] | Potency [9] | outcome [10] | Potency [11] | Potency [12] | outcome [13] | max response [14] 0.152%
